Our source for the Percent Effect values is ChEMBL document CHEMBL3988442, “University of Dundee, Small-Polar-MMV Screening Library” (2021).

Experiment [1] deals with T1, Aspartate--tRNA(Asp/Asn) ligase (Mycobacterium tuberculosis (strain ATCC 25618 / H37Rv)) (UniProt P9WFW3).
T1 sequence (whole entry): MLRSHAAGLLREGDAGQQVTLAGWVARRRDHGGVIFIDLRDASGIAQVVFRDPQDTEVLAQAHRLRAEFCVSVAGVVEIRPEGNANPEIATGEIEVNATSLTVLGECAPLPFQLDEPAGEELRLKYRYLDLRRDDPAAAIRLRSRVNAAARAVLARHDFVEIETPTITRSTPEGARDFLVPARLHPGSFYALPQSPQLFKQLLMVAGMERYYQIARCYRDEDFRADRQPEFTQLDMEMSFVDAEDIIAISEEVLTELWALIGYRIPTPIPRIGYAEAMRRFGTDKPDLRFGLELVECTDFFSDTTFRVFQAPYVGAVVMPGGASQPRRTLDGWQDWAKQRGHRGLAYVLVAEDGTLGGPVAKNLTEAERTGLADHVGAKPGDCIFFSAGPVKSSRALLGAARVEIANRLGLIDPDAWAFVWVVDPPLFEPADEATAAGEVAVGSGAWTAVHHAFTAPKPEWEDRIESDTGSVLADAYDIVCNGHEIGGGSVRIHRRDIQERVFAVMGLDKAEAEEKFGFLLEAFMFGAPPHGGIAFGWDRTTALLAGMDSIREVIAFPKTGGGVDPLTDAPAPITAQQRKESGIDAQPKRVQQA
In words: Assay for Asp RNA synthetase-1 from Mycobacterium tuberculosis. It counts as functional. Also noted: scale not given: direction of the effect not stated beside the values. Particulars: 30 µM.

Experiment [2] deals with Shiga toxin 2 (Escherichia coli O157:H7) (UniProt P09385+P09386). In words: E. coli 0.157:H7 Shiga Toxin SOP - stx2 screening assay. Format: functional. Details: scale not given: direction of the effect not stated beside the values. The conditions noted are these: 30 µM.

Turning to `CC(C)NC(=O)c1n[nH]c(-n2cnnc2)n1`, the Percent Effect in experiment [1] was -4.62%; in experiment [2] it was -0.0919%.
For `Cc1ccc(C(=O)NCCCN2CCOCC2)c(Cl)c1`, the Percent Effect was 0.357% in experiment [1] and -18.1% in experiment [2].
With `O=C(c1ccco1)N1CCC2(CC1)C(=O)NCCN2CC1CC1`, the Percent Effect in experiment [1] was 10.6%; in experiment [2], -10.1%.
Consider `O=C(CCc1cscn1)N1CCCC(n2ccnc2)C1` (configuration not stated), for which the Percent Effect in experiment [1] is -3.19%; in experiment [2] it was -12.2%.
As to `Cc1cccc(NC(=O)Cn2ncc(SCC(N)=O)c(Cl)c2=O)c1C`, the Percent Effect was -2.73% in experiment [1] and 5.03% in experiment [2].
`Cc1ccc(CN2CCc3ncnc(C4CCOC4)c3CC2)s1` (configuration not stated): the Percent Effect in experiment [1] is 1.05%; in experiment [2], -15.3%.
With `O=C1NCCN(CC2CC2)C12CCN(Cc1ccc3c(c1)OCO3)CC2`, the Percent Effect in experiment [1] was 11.3%; in experiment [2] it was -21.2%.
For `Cc1occc1C(=O)N1CCC2(CCCN(CC3CCC3)C2=O)C1` (configuration not stated), in that order: -2.62% and -2.14%.
For `O=C1CN(Cc2nnc(-c3ccc(Br)cc3)o2)CCN1`, in that order: -0.167% and -95.1%.
For `COCCN1C(=O)CO[C@H]2CN(Cc3c[nH]nc3-c3ccccc3)C[C@@H]21` the same measures were -1.03% and 7.69%.
For the compound `CCc1ncc2c(n1)CN(CC(=O)NCCOc1ccccc1)CC2`, the Percent Effect in experiment [1] came to 2.89%; in experiment [2] it was 23.5%.
As for `Cc1nc(C2CCCN(C(=O)c3sccc3C3CC3)C2)no1` (configuration not stated), the Percent Effect in experiment [1] is -0.613%; in experiment [2] it was 0.602%.
For the compound `O=C1CC(c2ccncc2)C2(CCN(C(=O)c3ccc[nH]3)CC2)N1` (configuration not stated), the Percent Effect in experiment [1] is -0.81%; in experiment [2] it was -8.09%.
Turning to `CCc1[nH]ncc1C(=O)N1CCCN(Cc2cnn(C)c2)CC1`, the results for the Percent Effect in experiment [1] and in experiment [2] were -0.259% and 17.2%, respectively.
For `CC(O)CN(CC(=O)NC(=O)NC1CC1)c1ccccc1` (configuration not stated), the Percent Effect in experiment [1] was -1.82%; in experiment [2], 4.59%.
`Cc1n[nH]c(C)c1C1COCCN1C(=O)c1cc(Cl)c[nH]1` (configuration not stated): the Percent Effect is 2.63% in experiment [1] and -24.9% in experiment [2].
With `CN1CCC/C1=N\S(=O)(=O)c1ccc(NC(=O)CCc2cccs2)cc1`, the Percent Effect is 1.3% in experiment [1] and -144% in experiment [2].
Regarding `CCc1nc(CN2CCCN(C(=O)CCc3ccco3)CC2)cs1`, the results for the Percent Effect in experiment [1] and in experiment [2] were -4.26% and -71.2%, respectively.
In the case of `Cn1ccnc1COc1ccc(CO)cc1`, the Percent Effect in experiment [1] is 1.33%; in experiment [2], -14.5%.
For `CCNC(c1ccc(OC)cc1)c1cccnc1` (configuration not stated), the Percent Effect came out at 1.53% in experiment [1] and 1.33% in experiment [2].
Take `COc1ccc(-c2noc(CN3CCOCC3C)n2)cc1OC` (configuration not stated): the figures for the Percent Effect in experiment [1] and in experiment [2] were 4.1% and 26.5%, respectively.
As for `COCCN(C)C[C@@H]1CN(C(=O)c2cccc(C(F)(F)F)c2)C[C@@H]1CO`, the Percent Effect is -4.52% in experiment [1] and 8.62% in experiment [2].
`O=C1NCc2ccc(NC(=O)C3CCCN3c3nccs3)cc21` (configuration not stated): the Percent Effect in experiment [1] was 0.522%; in experiment [2], -17.5%.
In the case of `Cc1cc(C)c(CNC(=O)N2CCCC2c2cccn2C)c(=O)[nH]1` (configuration not stated), the Percent Effect in experiment [1] was -3.71%; in experiment [2] it was -31.2%.
Turning to `Cc1ccccc1CC(=O)N(C)C1CCN(c2ccccn2)CC1`, the values for the Percent Effect in experiment [1] and in experiment [2] were -1.19% and 6.11%, respectively.
Take `CC(=O)Nc1nc(C(=O)Nc2ccc(F)cc2)cs1`: the Percent Effect in experiment [1] was -0.259%; in experiment [2] it was -5.87%.
With `COCCCNC(=O)CN(C)C(=O)c1cc(C)sc1C`, the Percent Effect was -2.19% in experiment [1] and 10.4% in experiment [2].
For the compound `CN(C)Cc1cc(=O)n2c(n1)CN(C(=O)Cc1ccsc1)CCC2`, the Percent Effect in experiment [1] was -1.04%; in experiment [2], -17%.
Consider `Cc1nc(NCc2ccc(C)o2)cc(C(=O)N2CCOCC2)n1`, for which the results for the Percent Effect in experiment [1] and in experiment [2] were 12.5% and -16.9%, respectively.
On to `Cc1cnn(CCC(=O)N2C[C@H]3CC[C@@H]2CN(CC(=O)N(C)C)C3)c1`, for which the figures for the Percent Effect in experiment [1] and in experiment [2] were 4.25% and -21.6%, respectively.
As for `CNC(=O)C1CCC(NC(=O)N(C)Cc2c(C)noc2C)CC1` (configuration not stated), the Percent Effect was -3.01% in experiment [1] and 14.3% in experiment [2].
Take `O=c1cc2c(nn1CN1CCN(c3ccccc3)CC1)CCC2`: the Percent Effect is 6.3% in experiment [1] and -14% in experiment [2].
On to `CN1CCC/C1=N\S(=O)(=O)c1ccc(NC(=O)c2ccc(F)cc2)cc1`, for which the results for the Percent Effect in experiment [1] and in experiment [2] were 4.61% and -109%, respectively.
As to `c1ccc(-n2ccc(CN3CCCC3Cn3cccn3)n2)cc1` (configuration not stated), the Percent Effect in experiment [1] is 4.81%; in experiment [2], -19.3%.
In the case of `Cc1nc(CSCCC(=O)NCc2cccnc2N(C)C)cs1`, the values for the Percent Effect in experiment [1] and in experiment [2] were 1.66% and -9.97%, respectively.
For `COCCc1noc(CNC2CCc3nc(C(C)C)nn3C2)n1` (configuration not stated), in that order: 3.49% and 9.38%.
In the case of `CNC(=O)CN1CCCC12CCN(C(=O)c1ccsc1)CC2`, the figures for the Percent Effect in experiment [1] and in experiment [2] were 0.137% and -0.413%, respectively.
On to `CCOC(=O)N1CCN(Cc2ccc(OCc3nccn3C)cc2)CC1`, for which the Percent Effect in experiment [1] was -4.7%; in experiment [2], -21.9%.
For `Cc1nn(C)c(C)c1C(=O)N1CCOCC1CC(=O)c1ccco1` (configuration not stated), the Percent Effect was 1.17% in experiment [1] and -5.88% in experiment [2].
With `NC(=O)c1cc(NC(=O)NCCc2cc(F)cc(F)c2)ccc1F`, the Percent Effect in experiment [1] was 4.79%; in experiment [2], -82%.
For the compound `CCCc1noc(CN(C)C(=O)C2COc3ccccc3C2)n1` (configuration not stated), the Percent Effect in experiment [1] was 1.75%; in experiment [2], -22.5%.
In the case of `COc1ccccc1OCC(=O)NCC(O)(c1ccccc1)C1CC1` (configuration not stated), the Percent Effect in experiment [1] was -1.26%; in experiment [2], 6.19%.
As for `O=C1CCCCN1c1cccc(CNC2CCCC2)c1`, the results for the Percent Effect in experiment [1] and in experiment [2] were -0.259% and 18%, respectively.
For the compound `CS(=O)(=O)NC1CCN(C(=O)NCCc2ccccc2F)CC1`, the values for the Percent Effect in experiment [1] and in experiment [2] were -3.88% and -19.2%, respectively.
As to `CN(C)c1ccccc1C(=O)N1C[C@@H](CN2CCOCC2)[C@@H](CO)C1`, the Percent Effect in experiment [1] was -3.28%; in experiment [2] it was 10.2%.
For `Cc1cccn2c(=O)cc(OC(=O)c3ccccc3)nc12` the same measures were -3.21% and -13.3%.
As to `Cc1nn(C)c(N2CCOCC2)c1CNC1CCOc2ccccc21` (configuration not stated), the Percent Effect in experiment [1] was -2.83%; in experiment [2], 9.33%.
For `Fc1cccc(CN2CCO[C@H]3[C@@H](OCc4ccccn4)CC[C@@H]32)c1`, in that order: 0.564% and -1.04%.
For `CCC(O)CNC(=O)c1coc(COc2ccc3sc(C)nc3c2)n1` (configuration not stated), in that order: 5.32% and -27.2%.
Regarding `Cc1nc(CN2CCCC(NCc3c(C)nc4sccn34)C2)no1` (configuration not stated), the results for the Percent Effect in experiment [1] and in experiment [2] were 2.46% and -20.2%, respectively.
For the compound `CN1CCN(C2CCN(CCOc3ccc(F)cc3)CC2)C1=O`, the Percent Effect is -2.61% in experiment [1] and -5.38% in experiment [2].
